Source: PubChem BioAssay (Buhrlage Lab, Dana-Farber Cancer Institute and Novartis Institutes for BioMedical Research (Cambridge, Mass))
USP17 inh: human USP17-like deubiquitinase inhibition. hit rate 6.5% among 47,000. inhibition, % at 50 µM. A8MUK1. purified USP17, Ub-rhodamine cleavage fluorescence, 3 h
USP8 block: inhibitors of human USP8 deubiquitinase. P40818. purified USP8, Ub-rhodamine cleavage fluorescence, 30 min. inhibition, % at 20 µM. hit rate 4.2% among 47,000. AID 1645853
USP30 block: blocks human USP30 ubiquitin-rhodamine cleavage; Q70CQ3; purified USP30, Ub-rhodamine cleavage fluorescence; inhibition, % at 25 µM; hit rate 5.3% among 47,000; AID 1645860
Target sequence (Q70CQ3 whole entry, looked up): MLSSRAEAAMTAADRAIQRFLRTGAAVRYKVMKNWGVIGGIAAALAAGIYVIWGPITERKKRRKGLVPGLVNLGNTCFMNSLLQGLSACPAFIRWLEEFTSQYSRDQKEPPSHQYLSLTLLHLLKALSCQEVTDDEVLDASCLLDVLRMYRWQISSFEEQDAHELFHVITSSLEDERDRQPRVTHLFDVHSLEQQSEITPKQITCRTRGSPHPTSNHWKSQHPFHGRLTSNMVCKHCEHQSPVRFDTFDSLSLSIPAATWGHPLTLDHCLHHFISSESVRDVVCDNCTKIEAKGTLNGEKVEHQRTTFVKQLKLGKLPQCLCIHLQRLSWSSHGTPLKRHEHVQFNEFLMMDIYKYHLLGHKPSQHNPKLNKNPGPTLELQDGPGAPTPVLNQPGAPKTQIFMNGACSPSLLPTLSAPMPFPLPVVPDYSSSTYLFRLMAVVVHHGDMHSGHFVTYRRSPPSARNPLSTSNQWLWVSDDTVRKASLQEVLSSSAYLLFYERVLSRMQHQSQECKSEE
USP28 block: human USP28 deubiquitinase inhibition | Q96RU2 | purified USP28, Ub-rhodamine cleavage fluorescence, 30 min | inhibition, % at 25 µM | hit rate 3% among 47,000
A number is an active result; . = inactive; / = no result shown. An excerpt weighted towards active compounds, which were near 13% of everything screened. Cut-off read from the data, not from the text of the source: active = inhibition above about 30%; inactive = the rest.

SMILES | USP17 inh | USP8 block | USP30 block | USP28 block
O=C(COC(=O)c1ccc2ncsc2c1)c1ccc2c(c1)OCCO2 | . | . | . | 31
O=C(Nc1ccc(S(=O)(=O)N2CCCCC2c2cccnc2)cc1)c1ccc2c(c1)OCO2 (configuration not stated) | . | . | 44.2 | 41.0
CN(C)c1ccc(C2CC(c3ccc(Br)cc3)=NN2C(=O)CCC(=O)O)cc1 (configuration not stated) | 32.2 | . | . | .
CSc1nc2ncn(CC(=O)Nc3ccc(Br)cc3)c(=O)c2s1 | . | 82.1 | . | .
CCCCNC(=O)c1ccc(Nc2cc(C)nc3nc(-c4cccnc4)nn23)cc1 | . | . | 47.3 | .
Cn1c(COc2cccc3cccnc23)nnc1SCC(=O)c1ccc(Cl)cc1Cl | . | 58 | . | 37
O=C(CN1C(=O)c2ccccc2Sc2ccc(C(=O)N3CCCC3)cc21)NCc1ccco1 | . | . | . | .
O=C(NCc1ccc2c(c1)OCO2)c1nc(-c2ccccc2)n(-c2ccccc2)n1 | . | . | 55 | .
COC(=O)c1ccc(Cn2cnc3ccc(F)cc3c2=O)o1 | . | . | . | 87
COc1ccc(-c2noc(C3CCCN3C(=O)Nc3ccc(C)c(C)c3)n2)cc1 (configuration not stated) | . | . | . | .
COc1ccc(NC(=O)Cn2cc(C(=O)c3ccccc3)c(=O)c3cc(Cl)ccc32)cc1OC | . | . | . | .
CCCCOc1cccc(C(=O)Nc2cccc3cccnc23)c1 | . | . | . | .
O=[N+]([O-])c1cc(CO)ccc1Oc1ccc(F)cc1F | . | . | . | .
COc1ccc(COc2ncnc3cc(Cl)ccc23)cc1 | . | . | . | 48.5
O=C(NCCN1CCCC1=O)c1ccc(-n2cccn2)c(C#Cc2ccccc2)c1 | . | . | . | .
CCC(=O)N1c2ccccc2NC2=C(C(=O)CC(c3cccc([N+](=O)[O-])c3)C2)C1c1ccco1 (configuration not stated) | . | . | . | .
O=C(Cc1cccc(C(F)(F)F)c1)Nc1ccc2c(c1)OCO2 | . | . | . | .
O=C(NCc1ccco1)c1ccc2c(c1)N(Cc1cccc(Cl)c1)C(=O)c1ccccc1S2 | 37.9 | . | . | .
Cc1nc(N2CCCC2)ncc1C(=O)Nc1ccc(Cl)cc1 | 45 | . | . | .
Cc1ccc(C2C3=C(NCCN=C3c3ccccc3)C(=O)N2c2ccccc2)cc1 (configuration not stated) | . | . | 41 | .
O=C(Nc1ccc2c(c1)OCCO2)NC1CCCCC1 | . | . | . | 31
Cc1ccc(-n2nc(C(=O)N3CCOCC3)c3ncn(C)c(=O)c32)cc1 | . | . | . | .
COc1ccc(-c2cc3nc([C@H](C)NC(=O)Cc4cc(F)ccc4F)nn3cn2)cc1 | 40.3 | . | 36.6 | .
CCOc1ccc(C(=O)N2CCC3(CC2)NCCc2[nH]cnc23)cc1 | . | . | . | .
NS(=O)(=O)c1cc(C(=O)OCC(=O)c2ccc3c(c2)OCCO3)ccc1Cl | . | . | . | 70
SMILES | USP17 inh | USP8 block | USP30 block | USP28 block
CCN1CCN(c2nc(N3CCCC3)nc3c2cnn3C)CC1 | . | . | . | .
O=C(Cn1cc(-c2nnco2)c2ccccc21)NC1CCCCCC1 | 38 | . | . | .
COC(=O)c1ccc(Cn2cnc3ccc(Br)cc3c2=O)o1 | . | . | . | 80
COc1ccc(S(=O)(=O)NCc2ccc(C(=O)N3CCN(c4ccccn4)CC3)cc2)cc1 | . | . | . | .
O=C(O)CCC(=O)N1c2ccccc2CC1c1ccc(Cl)cc1 (configuration not stated) | . | . | . | .
CCOC(=O)COc1nc(-c2cccs2)cc(C(F)(F)F)c1C#N | . | . | . | .
O=[N+]([O-])c1cccc(-c2noc(CSc3ccccc3)n2)c1 | . | . | . | 67
O=C1CC(C(=O)Nc2ccccc2C(F)(F)F)c2c(nc(N3CCCCC3)[nH]c2=O)N1 (configuration not stated) | . | . | . | .
Clc1ccccc1CSc1nnc(C2CCCCC2)n1Cc1ccccc1 | 37 | . | 57 | .
COc1cc(OC)c(NC(C)C(=O)Nc2ccc3c(c2)OCO3)cc1Cl (configuration not stated) | . | 37 | . | .
O=C(NCC1CCCO1)c1cc2c(cn1)[nH]c1ccccc12 (configuration not stated) | . | . | . | 33.9
COc1ccccc1NC(=O)c1cc(Br)cc(Cc2ccccc2)c1O | . | 49 | . | .
CCc1nc(SCc2cccc(F)c2)c2oc3ccccc3c2n1 | 53 | . | 47 | .
Cn1c(CN2CCN(Cc3ccccc3)CC2)nc2ccccc21 | . | . | . | .
O=c1[nH]ccn2nc3c(c12)CCc1ccccc1-3 | 35.9 | . | / | /
CCc1nc(SCc2ccco2)c2oc3ccccc3c2n1 | . | . | . | .
CC(C)c1nc2sc3c(NCc4ccccn4)ncnc3c2c2c1CCC2 | . | . | . | .
CCc1cc2c(cc(C(=O)OC)n2CC(=O)Nc2ccc(C)cc2Cl)s1 | 53 | . | . | .
Cc1noc(-c2ccc(-n3ncc(C(=O)NCc4ccccc4F)c3C)nc2)n1 | 40 | . | 43 | .
O=C(Nc1ccc2c(c1)OCCO2)c1cc(CN2CCCC2)on1 | . | . | . | 63
COc1ccc2[nH]cc(C(=O)c3ccc(F)cc3)c(=O)c2c1 | . | . | / | /
O=C(Nc1cccc(-c2noc(C3CCC3)n2)c1)C1CC(=O)N(c2ccccc2)C1 (configuration not stated) | 60.0 | 41.6 | . | .
Clc1ccc(OCc2nc(-c3ccn4cnnc4c3)no2)cc1 | . | . | . | 45
COCc1cc(=O)[nH]c2cc(NC(=O)c3cccc(OC)c3)c(C)cc12 | . | . | . | .
O=C(NCc1ccc2c(c1)OCO2)c1oc(=O)c2ccccc2c1-c1ccccc1 | . | . | . | .
SMILES | USP17 inh | USP8 block | USP30 block | USP28 block
COc1cc(Cl)cc(CNC(C)C(=O)O)c1O (configuration not stated) | . | 65.8 | . | .
COc1ccc(F)cc1-c1ccccc1CC1CN(S(C)(=O)=O)CCNC1=O (configuration not stated) | . | . | . | .
COc1cccc2cc(C(=O)NCc3cnn4ccccc34)oc12 | . | . | . | .
Cc1ccc(S(=O)(=O)N2CC=C(C(=O)Nc3ccc(Br)c(C)c3)CC2)cc1 | . | . | . | .
COc1cccc(CC(=O)NC2CCN(c3ccc(F)cc3)C2=O)c1 (configuration not stated) | / | . | . | .
Clc1cccc(-n2cc(-c3ccccc3)c3c(NCc4ccccn4)ncnc32)c1 | 70 | . | 75 | 53
CC1CCCCN1c1nc(F)c2c(c1F)S(=O)(=O)CCN2Cc1ccccc1 (configuration not stated) | 57 | 89 | . | .
O=C(c1csc2c1CCCC2)N1CCN(C(c2ccccc2)c2ccccc2)CC1 | . | . | 30.9 | .
O=C(Cn1cnc2ccc(Cl)cc2c1=O)N(Cc1ccccc1F)C1CC1 | . | . | . | .
CCOC(=O)c1ccc(NC(=O)C2CCCN(S(=O)(=O)N3CCCCCC3)C2)cc1 (configuration not stated) | 41 | . | . | .
